Assay results from PubChem BioAssay AID430 (Sanford-Burnham Center for Chemical Genomics, 2006).
Where “and” joins values, the source holds several entries; their conditions need not be identical. Equal entries are not always repeated. Screen size: about 63,000 compounds; about 1,100 (1.7%) were called active. This is one part of a sample in which actives are shown more often than they occur. No stated cut-off is given here; in the data, active means cytotoxicity above about 50%; inactive means the rest. Results with a measured potency or affinity are listed apart. Where a structure was tested more than once in an assay, its records may differ in their call.

test: cytotoxicity in HPDE-C7 cells, cell-based, fluorescence, HTS (AID 430); conditions: HPDE-C7 pancreatic duct cells viability, at 10 µM, stronger effect = higher value;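 further: cells exposed to compound for 48 hours before viability readout; 0% = vehicle and 100% = reference cytotoxic drug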

Row | SMILES | cytotoxicity
1 | O=C(c1cc(-c2cccnc2)nc2ccc(Cl)cc12)N1CCC2(CC1)OCCO2 | 4.7% (inactive)
2 | Nc1c(C(=O)NCCN2CCOCC2)c2nc3ccccc3nc2n1Cc1ccco1 | 5.7% (inactive)
3 | COc1ccc(C(=O)C(C)(C)NO)cc1 | -9.5% (inactive)
4 | O=C(Cn1ncc2ccccc21)N1CCC2(CC1)OCCO2 | -19.4% (inactive)
5 | CCc1nc2ccccc2c(=O)n1-c1cccc(OC)c1 | 18.7% (inactive)
6 | O=c1[nH]c(=O)n(C2CCCCCC2)c(O)c1C=NCCCN1CCOCC1 | 2.2% (inactive)
7 | Fc1ccc2c(c1)nnn2C1CCN(Cc2nnnn2C2CCCCC2)CC1 | -8% (inactive)
8 | COCCOC(=O)c1c(N)n(Cc2ccco2)c2nc3ccccc3nc12 | 17.4% (inactive)
9 | CCCCc1nc(N2CCNCC2)c(C#N)c2c1CSC(C)(C)C2 | 52.3% (active)
10 | COc1cccc(OC)c1C1=NCC(=O)Nc2c1oc1ccc(Br)cc21 | 72.5% (active)
11 | COc1ccc(Cn2c(N)c(C(=O)NCc3ccco3)c3nc4ccccc4nc32)cc1 | 69.5% (active)
12 | O=C(CN1C(=O)CN=C(c2ccccc2Cl)c2cc(Cl)ccc21)NCc1ccco1 | 2.5% (inactive)
13 | O=c1[nH]c(=O)n(CCC2=CCCCC2)c(O)c1C=NCCCn1ccnc1 | -30.8% (inactive)
14 | COc1ccc(C2SCC(=O)Nc3c2c(=O)[nH]n3C2CCCCCC2)cc1 (configuration not stated) | 90.9% (active)
15 | CCn1nc(-c2ccccc2)nc2c(=O)n(C)c(=O)nc1-2 | 119% (active)
16 | C[C@@]1(CO)[C@H](O)CC[C@@]2(C)[C@H]1CC[C@H]1C[C@@H]3C[C@@]12CC[C@]3(O)CO | 82.5% (active)
17 | COc1ccc(C2NCc3ccc4c(c3-n3cccc32)OCO4)cc1OC (configuration not stated) | -0.1% (inactive)
18 | Cc1cc(NC(=O)COC(=O)c2c(C)nn(Cc3ccccc3Cl)c2Cl)no1 | 3.7% (inactive)
19 | CCn1nc(-c2cccs2)nc2c(=O)n(C)c(=O)nc1-2 | 114% (active)
20 | CCCCn1c(O)c(C(CC)=NCc2ccc3c(c2)OCO3)c(=O)[nH]c1=O | 10% (inactive)
21 | COc1ccc(C2NCc3ccc4c(c3-n3cccc32)OCO4)cc1O (configuration not stated) | 63.9% (active)
22 | Cc1cccc(-c2nc3ccccc3c(=O)n2-n2cccc2)c1 | 19.1% (inactive)
23 | COC(=O)c1cc2c(s1)=NC=NP=2(N1CCOCC1)N1CCOCC1 | -14.1% (inactive)
24 | O=C(c1ccc(CS(=O)(=O)c2ccccc2)o1)N1CCC2(CC1)OCCO2 | -2.7% (inactive)
25 | COc1ccc(C2SCC(=O)Nc3c2c(=O)[nH]n3C2CCCCC2)cc1 (configuration not stated) | -0.7% (inactive)
26 | COc1cc(OC)c(OC)cc1CNC(C)C(O)c1ccccc1 (configuration not stated) | 2.2% (inactive)

Row | SMILES | cytotoxicity
27 | NC(=O)C1(N2CCCCC2)CCN(Cc2ccccc2)CC1 | -8.8% (inactive)
28 | CCOC(=O)c1c(N)n(CCN2CCCCC2)c2nc3ccccc3nc12 | 9.2% (inactive)
29 | NCCCP(=O)(O)CCc1ccccc1 | -5.8% (inactive)
30 | C=CCN1C(=O)C2(C(C(=O)OCC)=C(N)Oc3ccccc32)c2c1c1ccccc1oc2=O (configuration not stated) | 5.2% (inactive)
31 | COc1ccc2[nH]cc(CCN(C)C)c2c1 | -6% (inactive)
32 | Cn1c2ccccc2c2c(C(=O)N3CCC4(CC3)OCCO4)cn(C3CCCCC3)c(=O)c21 | -1.3% (inactive)
33 | O=C(Cc1ccccc1)OCCN1CCCCC1 | 0.7% (inactive)
34 | Cc1nc2ccccc2c(=O)n1-c1cccc(O)c1 | 3.6% (inactive)
35 | Cc1nc2c(c(C)nn2-c2ccccc2)c(C)c1CCC(=O)N1CCC2(CC1)OCCO2 | -12.1% (inactive)
36 | O=c1[nH]c(=O)n(Cc2ccccc2)c(O)c1C=NCCN1CCNCC1 | -11.2% (inactive)
37 | CCCCCn1c(N)c(C(=O)NCCN2CCOCC2)c2nc3ccccc3nc21 | 10.6% (inactive)
38 | Cc1nc2ccc(Cl)cn2c1P(=S)(N1CCOCC1)N1CCOCC1 | -4.2% (inactive)
39 | CC(=NCCCN1CCOCC1)c1c(O)[nH]c(=O)[nH]c1=O | 3.3% (inactive)
40 | OCCNc1c2c(nc3ccccc13)CCCC2 | -2.4% (inactive)
41 | O=C1CN=C(c2ccccc2)c2oc3ccc(Br)cc3c2N1 | -10.4% (inactive)
42 | Nc1c(C(=O)NCc2ccco2)c2nc3ccccc3nc2n1Cc1ccc(F)cc1 | 80.9% (active)
43 | COc1ccc(CCNC(=O)c2c(N)n(CCN3CCOCC3)c3nc4ccccc4nc23)cc1 | 62.9% (active)
44 | CCC(=NCc1cccnc1)c1c(O)n(C2CCCCC2)c(=O)[nH]c1=O | -32.8% (inactive)
45 | CCCCNC(=O)c1c(N)n(CCCOC)c2nc3ccccc3nc12 | 24.4% (inactive)
46 | Cc1cccc(N2CCc3c2nc2ccccc2c3N)c1 | 24.2% (inactive) and 50.1% (active)
47 | COc1cc(OC)cc(-n2nc(C(=O)N3CCC4(CC3)OCCO4)c3ccccc3c2=O)c1 | -1.5% (inactive)
48 | Cn1c(O)c(/C=N/c2ccccn2)c(=O)n(C)c1=O | -18.2% (inactive)
49 | CC(=NCc1cccnc1)c1c(O)n(Cc2ccccc2)c(=O)[nH]c1=O | -13.3% (inactive)
50 | CCCCn1c(N)c(C(=O)NCCN2CCOCC2)c2nc3ccccc3nc21 | 1.4% (inactive)
51 | CC1(C)C(C(=O)NCc2ccco2)C1(C)C | -21.5% (inactive)
52 | CCOc1ccc(C2SCC(=O)Nc3c2c(=O)[nH]n3C2CCCCCC2)cc1 (configuration not stated) | -18.2% (inactive)

Row | SMILES | cytotoxicity
53 | O=C1NC(=O)C2(Cc3c(nc4ccccn4c3=O)N3CCCCCC32)C(=O)N1Cc1ccccc1 (configuration not stated) | 48.1% (inactive)
54 | CCC(=NCc1ccc2c(c1)OCO2)c1c(O)n(C2CCCCC2)c(=O)[nH]c1=O | 64.4% (active)
55 | CC(C)=CCC12CN3CCN(CC(C3)C1=O)C2 | -7.6% (inactive)
56 | COCCOC(=O)c1c(N)n(Cc2ccc(OC)cc2)c2nc3ccccc3nc12 | -32.4% (inactive)
57 | CC(=O)C1=C(C)OC(N)=C(C(=O)OC(C)C)C12C(=O)Nc1ccccc12 (configuration not stated) | -8.9% (inactive)
58 | Cc1ccc(-c2nc(CS(=O)CC(=O)N3CCC4(CC3)OCCO4)c(C)o2)cc1 (configuration not stated) | 1.6% (inactive)
59 | O=C(COc1ccccc1)N1CCN(C/C=C/c2ccccc2)CC1 | 1.6% (inactive)
60 | c1cc2n(c1)-c1c(ccc3c1OCO3)CNC2c1ccc2c(c1)OCO2 (configuration not stated) | 29.3% (inactive)
61 | O=C(C(Cc1ccccc1)NS(=O)(=O)c1cccc2nsnc12)N1CCC2(CC1)OCCO2 (configuration not stated) | -4.1% (inactive)
62 | O=c1c2ccccc2nc(-c2cccs2)n1-c1cnccn1 | 2.1% (inactive)
63 | CCCCOc1ccc(CN2CCN(CCO)CC2)cc1 | 23.7% (inactive)
64 | NCCc1c[nH]c2ccc(F)cc12 | -7.7% (inactive)
65 | CN(C)CP(=O)(Nc1ccccc1)N(C)C (configuration not stated) | -14.4% (inactive)
66 | C=CCn1c(O)c(C(C)=NCc2cccnc2)c(=O)[nH]c1=O | 8.9% (inactive)
67 | COc1ccc(Cn2c(N)c(C(=O)NCc3ccco3)c3nc4ccccc4nc32)cc1OC | 2.8% (inactive)
68 | Cc1cccc(OC(=O)N2CCOCC2)c1 | -0.2% (inactive)
69 | CCCCc1ccc2[nH]cc(CCN)c2c1 | 62.3% (active)
70 | CCCCCCn1c(N)c(C(=O)NCCN2CCOCC2)c2nc3ccccc3nc21 | 72.1% (active)
71 | CSc1ccc(CNC2CN3CCC2CC3)cc1 (configuration not stated) | -5.8% (inactive)
72 | Cc1nnc2ccc(N3CCN(C)CC3)nn12 | -0.1% (inactive)
73 | O=C(O)C(O)(c1ccccc1)C1CCCC1 (configuration not stated) | 13.6% (inactive)
74 | O=c1c(C=NCCN2CCNCC2)c(O)n(C2CCCCC2)c(=O)n1C1CCCCC1 | 62.8% (active)
75 | CCC(=Nc1ccccc1NC(C)=O)c1c(O)n(C)c(=O)n(C)c1=O | 41.8% (inactive)
76 | N#Cc1ccc(N2CCNCC2)c(F)c1 | 8.7% (inactive)
77 | CCc1nc(N2CCNCC2)c(C#N)c2c1CSC(C)(C)C2 | 37.6% (inactive)
